Results as given in PubChem BioAssay AID687014 (The Scripps Research Institute Molecular Screening Center, 2013).
Out of some 370,000 compounds screened, about 6,800 (1.8%) were called active.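 The calls were made as follows: active = activation above a cutoff set at the mean of all screened compounds plus 3 SD (cut at about 10% in these data); inactive = the rest.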 What follows is part of a selection rich in actives, with near analogues and random picks from the rest.

system: Nuclear hormone receptor DAF-12 (Heterodera glycines), GAL4 fusion; assay: H. glycines DAF-12 receptor agonists, primary screen, cell-based, luminescence, HEK293, GAL4 fusion, UAS-luciferase (AID 687014); settings: HEK293 GAL4-hgDAF12 UAS-luciferase reporter, agonist luminescence; at 6.8 µM; hits give high values; normalized to butyrate control;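 also: 0% = DMSO wells and 100% = sodium butyrate wells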

Structure (SMILES) | activation
COc1ccc(C(=O)COC(=O)c2nn(C)c(=O)c3ccccc23)c(OC)c1 | -0.75% (inactive)
O=C(Oc1cccc(NC2=NS(=O)(=O)c3ccccc32)c1)c1ccncc1 | -1.92% (inactive)
CC(C)CNC(=O)OCc1cn(Cc2ccc(F)cc2)nn1 | 0.8% (inactive)
COC(=O)C1=C(C)NC(=S)NC1c1ccc(OC)cc1 (stereo not given) | 0.66% (inactive)
Cc1ccc(C(=O)NNC2=Nc3cc([N+](=O)[O-])ccc3OC2)cc1 | 4.07% (inactive)
O=C(NCCS(=O)(=O)c1ccc(Br)cc1)c1ccccc1Cl | 2.39% (inactive)
CN(C(N)=NC(=O)/C=C/c1ccccc1)C(C#Cc1ccccc1)Cc1ccccc1 (stereo not given) | 2.81% (inactive)
N#Cc1ccc(OC[C@@H](O)CN2CCC(C(O)(c3ccccc3)c3ccccc3)CC2)c(F)c1 | -0.04% (inactive)
O=C(c1cccs1)N1CCCC(c2nc(-c3ccc(F)cc3)no2)C1 (stereo not given) | 3.47% (inactive)
Cc1cc(Br)cn2c(Cc3ccccc3C(F)(F)F)c(-c3ccc(C#N)cc3)nc12 | -0.23% (inactive)
CC(=O)Nc1cnc(-c2ccc(O)cc2C)cn1 | 0.71% (inactive)
CCC(c1ccc(NC(=O)OC(C)(C)C)cc1)c1cc(OC)cc(OC)c1 (stereo not given) | -1.91% (inactive)
COc1ccc(/C(N)=N/OC(=O)CCCc2ccccc2)cc1 | -0.4% (inactive)
CC(=O)c1c(Nc2ccccc2)sc(C(=O)c2ccccc2)c1C | 4.88% (inactive)
CC1CCCC(C)N1C(=O)CSc1nnnn1C1CCCC1 (stereo not given) | 3.93% (inactive)
CC(C)Cn1c(SCC(=O)Nc2ccc(Cl)cc2F)nc(O)cc1=O | -0.64% (inactive)
Fc1ccccc1OCCSc1nc2ccccc2o1 | 3.51% (inactive)
COC(=O)[C@]12C[C@H](CC(=O)NCCCCc3ccccc3)C(=O)N(Cc3ccc4c(c3)OCO4)C1=C[C@H](C(C)(C)C)O[C@@H]2C | 0.98% (inactive)
COC(=O)c1sc(NC(=O)COC(=O)C2CCC2)c(C(=O)OC)c1C | 0.97% (inactive)
COc1ccc(CC(=O)Nc2cc(S(=O)(=O)N3CCCCC3)ccc2N2CCN(C)CC2)cc1 | -1.77% (inactive)
O=C(Nc1cccc(C(=O)O)c1)/C(=C\c1ccccc1)NC(=O)c1ccc(Br)o1 | 1.1% (inactive)
Cc1ccc(-c2nc(-c3ccncc3)no2)c(C)c1 | 12.5% (active)
c1ccc(-c2cc(-c3ccccc3)[nH]n2)cc1 | 12.2% (active)

Structure (SMILES) | activation
Cc1cc(C)nc(NC(=O)/C=C/c2ccc(Cl)cc2)n1 | -0.13% (inactive)
CN(CC(=O)Nc1ccc(Cl)cc1)CC(=O)Nc1cccc2ccccc12 | 0.52% (inactive)
C[C@H]1[C@H](c2ccccc2)Oc2cc(Br)ccc2S(=O)(=O)N1Cc1cccc(F)c1 | -2.03% (inactive)
Cc1nc(CNc2ncnc3ccc(-c4ccc5c(c4)OCO5)cc23)cs1 | 1.56% (inactive)
Cn1cc(S(=O)(=O)NC(c2ccccc2)c2ccccc2)c(=O)n(C)c1=O | -1.46% (inactive)
C=CCn1cc(C(=O)NCc2ccc(Cl)cc2)c(=O)c2cc(S(=O)(=O)N(CC)CC)ccc21 | 0.3% (inactive)
COc1cccc(CNC(=O)[C@H]2CCCN2C(=O)[C@H]2CCCN2C(=O)c2ccc(F)cc2)c1 | -0.01% (inactive)
COC(=O)[C@]12C[C@H](CC(=O)NCc3cccc(C(F)(F)F)c3)C(=O)N(Cc3ccc4c(c3)OCO4)C1=C[C@H](COCc1ccccc1)O[C@@H]2C | 1.05% (inactive)
CC(C)Oc1ccc(/C=C(\NC(=O)/C=C/c2ccco2)C(=O)NCCc2nc3ccccc3[nH]2)cc1 | -4.59% (inactive)
COc1ccc(Cn2cc(CN3[C@@H](CC(C)C)COc4cc(Br)ccc4S3(=O)=O)nn2)cc1 | 2.35% (inactive)
Nc1nc2c(ncn2[C@@H]2O[C@H](C(=O)N[C@H](Cc3ccccc3)C(=O)NCC3CCCCC3)[C@@H](O)[C@H]2O)c(=O)[nH]1 | -0.41% (inactive)
COc1cccc(CSc2nnc(-c3cccnc3)n2Cc2ccccc2)c1 | 1.72% (inactive)
CC(C)n1c(=O)[nH]c2cc(C(=O)Nc3ccccc3)ccc21 | 13.3% (active)
CCc1nonc1NC(=O)c1oc2ccc(Cl)cc2c1C | 3.2% (inactive)
Cc1ccc(C(=O)N(Cc2ccccn2)CC2CCCO2)cc1 (stereo not given) | -3.33% (inactive)
O=C(c1cc(-c2ccccc2O)on1)N1CCCC1 | 13.1% (active)
O=C(COC(=O)c1ccco1)NCc1ccc(Cl)cc1 | 10.8% (active)
COc1ccc(C#CCNCc2ccc(OC)cc2OC)cc1 | -1.32% (inactive)
COC(=O)CSc1nnc(-c2cccnc2)o1 | 1.06% (inactive)
CN1OC[C@@H]2CN[C@H](c3ccc(-c4ccccc4)cc3)C[C@@H]21 | 10.5% (active)
Cc1nc2ccccc2n1C(=O)N1CCOCC1 | 1.42% (inactive)
CC(=O)N1Cc2ccccc2CC1C(=O)O (stereo not given) | 2.94% (inactive)
CC(=O)Nc1ccc(-c2nc3ccccc3o2)cc1 | 14.1% (active)

Structure (SMILES) | activation
COc1ccc(CCNC(=O)NS(=O)(=O)c2ccc(C)cc2)cc1OC | -1.2% (inactive)
CCOC(=O)c1c(NC(=S)Nc2ccccc2)sc2c1CCN(C)C2 | -0.1% (inactive)
Cc1ccc(-c2noc(-c3ccccc3C(=O)NCC3CCCO3)n2)cc1 (stereo not given) | 3.26% (inactive)
O=C(Nc1c(Cl)c(C2CC2)nn1-c1ccccc1)C(Cl)(Cl)Cl | -2.93% (inactive)
Cc1ccc2nc(-c3ccccc3)c(CC3CCCCC3)n2c1 | 15.8% (active)
Cc1cc(=O)n2nc(N3CCCC(C(=O)N4CCN(C)CC4)C3)sc2n1 (stereo not given) | -0.62% (inactive)
O=C(c1ccco1)N1CCN=C1SCc1cccc(Cl)c1 | -5.1% (inactive)
Cc1ccc(N(CC(=O)Nc2cc(C)cc(C)c2)S(=O)(=O)c2cccc3nonc23)cc1 | 1% (inactive)
CC1CCN(C(=O)c2ccc3c(=O)n4c(nc3c2)CCCCC4)CC1 | 1.69% (inactive)
O=C(CNC(=O)c1ccccc1F)OCC(=O)c1c[nH]c2ccccc12 | 1.04% (inactive)
Cc1noc(C)c1/C=N/Nc1ccc2ccccc2n1 | 12.8% (active)
CCn1c(SCCC(C)C)nnc1-c1c[nH]c2ccccc12 | -2.13% (inactive)
CN1CCCc2nc(-c3ccccc3)ccc21 | 7.25% (inactive)
CCCCCn1nnnc1-c1nc2cc3ccccc3cc2[nH]c1=O | 0.65% (inactive)
COC(=O)[C@]12C[C@H](CC(=O)NCCC(C)C)C(=O)N(CCc3ccc(OC)c(OC)c3)C1=C[C@H](C(C)(C)C)O[C@@H]2C | 0.69% (inactive)
COc1ccc(C2CC(c3ccccc3)=NN2C(=O)c2ccc(Cl)c([N+](=O)[O-])c2)cc1 (stereo not given) | -2.91% (inactive)
O=C(CN(CC1CCCO1)C(=O)CNS(=O)(=O)c1ccc(F)cc1)NCc1ccco1 (stereo not given) | -0.11% (inactive)
NS(=O)(=O)c1ccc2nc(NC(=O)CS(=O)(=O)c3ccc(F)cc3)sc2c1 | 2.11% (inactive)
Cc1c(C(C)c2ccccc2O)[nH]c2ccccc12 (stereo not given) | 2.99% (inactive)
O=C(N/N=C\c1ccc(Br)cc1)c1ccc(Cn2cccn2)o1 | 10.5% (active)
O=C(NCCc1ccccc1)c1ccc(NC2=NC3CS(=O)(=O)CC3S2)cc1 (stereo not given) | -1.54% (inactive)
O=C(OCC(=O)N1CCOCC1)c1ccc2ccccc2c1 | 4.48% (inactive)
Cc1c(C(=O)Nc2ccccn2)oc2ccc(Br)cc12 | 11.2% (active)

Structure (SMILES) | activation
NC(=O)c1c(NC(=O)c2ccccc2)sc2c1CCCC2 | 13.5% (active)
O=C(Nc1ccn(Cc2ccccc2)n1)c1cccc(F)c1 | 20% (active)
Cc1ccc(NNC(=O)C2CCC2)cc1C | 1.26% (inactive)
O=c1cc(-c2ccccc2)[nH]c2cc(F)ccc12 | -0.32% (inactive)
CCOC(=O)c1csc(CCNC(=O)c2oc3c(Cl)cc(C)cc3c2C)n1 | 1.98% (inactive)
CCOC(=O)[C@]12CCCCC/C=C\1N(Cc1ccc(OC)cc1)C(=O)[C@H]2CC(=O)NCc1ccc(C)o1 | -1.27% (inactive)
CC(CCN1CCC(C(O)(c2ccccc2)c2ccccc2)CC1)Oc1ccc([N+](=O)[O-])cc1Cl (stereo not given) | 4% (inactive)
COc1ccc(-n2c(COc3ccc(C)cc3)nnc2SCC(=O)Nc2ccc(Oc3ccccc3)cc2)cc1 | 3.51% (inactive)
CCn1c(NC(=O)c2nn(C)cc2Br)nc2ccccc21 | -4.58% (inactive)
O=C(NC(=S)NC1CCCCC1)c1ccc(Cl)cc1 | 14.2% (active)
O=C(NCCCc1ccccc1)c1cc(COc2c(F)cccc2F)on1 | 4.73% (inactive)
O=S1(=O)c2c(cccc2N2CCSCC2)Oc2ccccc2CN1Cc1cn(Cc2ccc(F)cc2)nn1 | -4.41% (inactive)
O=C(O)c1ccc(N/N=C/c2cn(-c3ccccc3)nc2-c2cccs2)cc1 | 16.3% (active)
COc1ccc(NC(=O)N2CCC(Cc3ccccc3)CC2)cc1 | 1.2% (inactive)
O=Cc1cn(CCOc2ccc(F)cc2)c2ccccc12 | -2.45% (inactive)
Cc1ccc(S(=O)(=O)NCC(=O)Nc2ccc3c(c2)OCCO3)cc1 | -3.96% (inactive)
OC(c1ccccc1)(c1ccccc1)C1CCN(CCCOc2ccc(-c3ccsc3)cc2)CC1 | -3.48% (inactive)
CCCCN1CCN(C(=O)c2ccc3c(c2)NC(=O)C(C)(C)O3)CC1 | 1.81% (inactive)
CC(C)(C)c1ccc(CSc2nnc(-c3cccs3)o2)cc1 | 5.74% (inactive)
COc1ccc(C2COC(=O)C2=N)c(NC(=O)c2ccccc2)c1 (stereo not given) | 4.88% (inactive)
Cc1csc(SCC(=O)Nc2sccc2C#N)n1 | 17.8% (active)
